Laboratory results taken from PubChem BioAssay (Tox21).
Inconclusive results are not listed. Entries that show only a call come without a potency. Activity calls are given as the source filed them. Calls come from the whole dose curve; as a rule, active = well fitted curve in the direction sought with a large enough effect in the repeat runs; inconclusive = weak or mixed curves; inactive = no such curve, though single readings can be large; an effect the other way counts as inactive or inconclusive.

Target: Cytochrome P450 1A2 (Homo sapiens) (UniProt P05177)
Sequence (P05177 whole entry, looked up): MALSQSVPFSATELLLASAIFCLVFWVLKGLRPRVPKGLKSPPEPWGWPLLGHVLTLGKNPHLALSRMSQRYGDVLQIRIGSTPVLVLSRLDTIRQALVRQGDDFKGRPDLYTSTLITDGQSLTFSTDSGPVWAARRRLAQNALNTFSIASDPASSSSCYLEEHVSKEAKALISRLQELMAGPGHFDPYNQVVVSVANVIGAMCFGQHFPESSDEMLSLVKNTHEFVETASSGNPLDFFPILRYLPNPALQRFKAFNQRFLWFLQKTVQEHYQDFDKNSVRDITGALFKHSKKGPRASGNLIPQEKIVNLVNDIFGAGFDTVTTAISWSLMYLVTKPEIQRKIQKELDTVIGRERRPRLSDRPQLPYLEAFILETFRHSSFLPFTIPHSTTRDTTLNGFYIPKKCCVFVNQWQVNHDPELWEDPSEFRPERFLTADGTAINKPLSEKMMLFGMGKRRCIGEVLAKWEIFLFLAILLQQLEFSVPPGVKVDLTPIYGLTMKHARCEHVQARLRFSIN
Test: Cytochrome P450 Family 1 Subfamily A Member 2 (CYP1A2) small molecule antagonists: luciferase reporter qHTS assay (AID 1671199)
Settings: P450-Glo CYP1A2 enzyme, luciferin luminescence, 1 h; series mostly up to 53 µM
Procedure, shortened: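 P450-Glo CYP1A2, 1536-well qHTS: enzyme/proluciferin substrate + cpd (DMSO), 10 min RT; NADPH regen, 1 h RT; detection reagent, 20 min; luminescence, RLU.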
Note: nearly all actives have a fitted effect of over 50% in size.
Potency is the fitted concentration of half-maximal effect.

SMILES	Potency
O=C(O)CN(CCN(CC(=O)O)CC(=O)O)CCN(CC(=O)O)CC(=O)O	inactive
Nc1ccc(Oc2ccc(N)c(N)c2)cc1	35.6 µM (active)
COc1cc2c(cc1N)oc1ccccc12	0.513 µM (active)
CCCCC(=O)O[C@]1(C(=O)CO)[C@H](C)C[C@H]2[C@@H]3CCC4=CC(=O)C=C[C@]4(C)[C@@]3(F)[C@@H](O)C[C@@]21C	inactive
CCN(CCCc1ccccc1)CCCc1ccccc1	7.23 µM (active)
O=C(O)[C@@H](O)[C@H](O)[C@H](O)[C@@H](O)C(=O)O	inactive
CCOc1ccc(NS(=O)(=O)c2ccc(N)cc2)nn1	inactive
CC(C)c1ccccc1	inactive
CCCc1c2oc(C(=O)O)cc(=O)c2cc2c(=O)cc(C(=O)O)n(CC)c12	inactive
N#CSCC(=O)O	inactive
CCc1nnc(NS(=O)(=O)c2ccc(N)cc2)s1	inactive
COc1ccc2nc(NC(=O)Nc3ccccc3)sc2c1	12.3 µM (active)
CCCCC(CC)COC(=O)COc1cc(Cl)c(Cl)cc1Cl (stereo not drawn)	15.9 µM (active)
O=C1Nc2ccc([N+](=O)[O-])cc2C1=O	22.4 µM (active)
Cc1nc(N)nc(N)c1-c1ccc(Cl)c(Cl)c1	inactive
O=Cc1ccc(O)c(O)c1O	inactive
CC(C)OC(C)C	inactive
O=C(O[C@@H](C(=O)O)[C@@H](OC(=O)c1ccccc1)C(=O)O)c1ccccc1	72.2 µM (active)
Cc1ccc([N+](=O)[O-])c(N)c1	24.6 µM (active)
CCC(=O)c1ccc2c(c1)N(CCCN(C)C)c1ccccc1S2	1.82 µM (active)
OCc1c2ccccc2cc2ccccc12	0.897 µM (active)
CN(CCCN1c2ccccc2CCc2ccccc21)CC(=O)c1ccc(Cl)cc1	11 µM (active)
CCc1cc(Cl)c(OC)c(C(=O)NC[C@@H]2CCCN2CC)c1O	12.9 µM (active)
CCCCNC(=S)NCCCC	44.8 µM (active)

Target: Voltage-gated inwardly rectifying potassium channel KCNH2 (Homo sapiens) (UniProt Q12809)
Sequence (Q12809 whole entry, looked up): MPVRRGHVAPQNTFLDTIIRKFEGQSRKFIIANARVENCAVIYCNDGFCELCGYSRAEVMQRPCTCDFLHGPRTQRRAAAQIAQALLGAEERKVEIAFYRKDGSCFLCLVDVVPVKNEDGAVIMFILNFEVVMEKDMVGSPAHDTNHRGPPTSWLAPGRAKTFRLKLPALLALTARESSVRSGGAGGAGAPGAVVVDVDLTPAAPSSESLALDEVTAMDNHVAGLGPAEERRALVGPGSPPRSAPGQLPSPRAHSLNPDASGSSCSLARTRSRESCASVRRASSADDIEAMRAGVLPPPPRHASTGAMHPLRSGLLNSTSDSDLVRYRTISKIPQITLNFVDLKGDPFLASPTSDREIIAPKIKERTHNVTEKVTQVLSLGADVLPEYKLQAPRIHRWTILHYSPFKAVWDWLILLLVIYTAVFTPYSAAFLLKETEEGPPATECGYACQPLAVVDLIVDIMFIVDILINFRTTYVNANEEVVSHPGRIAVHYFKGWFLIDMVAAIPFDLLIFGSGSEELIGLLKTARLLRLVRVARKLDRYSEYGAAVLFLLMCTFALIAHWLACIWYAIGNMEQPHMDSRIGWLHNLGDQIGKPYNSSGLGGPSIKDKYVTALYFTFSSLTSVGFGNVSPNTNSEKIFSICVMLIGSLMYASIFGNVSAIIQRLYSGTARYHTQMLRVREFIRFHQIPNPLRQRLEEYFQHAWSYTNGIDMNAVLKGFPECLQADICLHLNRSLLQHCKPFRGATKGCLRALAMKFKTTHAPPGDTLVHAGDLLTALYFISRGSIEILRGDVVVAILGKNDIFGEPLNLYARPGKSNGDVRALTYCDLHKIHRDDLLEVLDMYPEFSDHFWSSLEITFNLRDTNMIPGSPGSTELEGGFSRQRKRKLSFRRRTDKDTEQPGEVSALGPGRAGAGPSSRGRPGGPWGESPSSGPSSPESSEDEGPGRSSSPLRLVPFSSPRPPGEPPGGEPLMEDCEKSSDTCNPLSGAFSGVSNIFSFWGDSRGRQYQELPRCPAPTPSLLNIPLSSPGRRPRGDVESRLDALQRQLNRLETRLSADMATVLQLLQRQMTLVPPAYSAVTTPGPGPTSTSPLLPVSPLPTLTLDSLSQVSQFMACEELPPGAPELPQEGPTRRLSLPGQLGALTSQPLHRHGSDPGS
Test: Human Ether-a-go-go-Related Gene (hERG) channel small molecule antagonists: fluorescence cell-based qHTS assay (AID 1671200)
Settings: hERG-U2OS cells, FluxOR thallium flux fluorescence; series mostly up to 76.8 µM
Procedure, shortened: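 Thallium flux as potassium surrogate: FluxOR II dye loaded 1 h at room temperature into hERG-expressing U2OS cells, then stimulus buffer added after 10 min. Kinetic 480 nm excitation/540 nm emission read, 2 min.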

SMILES	activity change, negative = inhibition	Potency
O=C(O)CN(CCN(CC(=O)O)CC(=O)O)CCN(CC(=O)O)CC(=O)O	6.28% [at 15.8 µM] (inactive)	
CN1CCN(C2=Nc3cc(F)ccc3Cc3ccccc32)CC1		inactive
COc1cc2c(cc1N)oc1ccccc12		inactive
C[C@@H](N)C(=O)O		inactive
CCCCC(=O)O[C@]1(C(=O)CO)[C@H](C)C[C@H]2[C@@H]3CCC4=CC(=O)C=C[C@]4(C)[C@@]3(F)[C@@H](O)C[C@@]21C		inactive
Nc1ccc2ccccc2c1S(=O)(=O)O		inactive
NC(=O)NS(=O)(=O)c1ccc(Cl)cc1		inactive
O=C(O)[C@@H](O)[C@H](O)[C@H](O)[C@@H](O)C(=O)O		inactive
Cc1ccccc1C(=O)Nc1ccc(C(=O)N2CCCC(O)c3cc(Cl)ccc32)c(C)c1 (stereo not drawn)		inactive
CCCCCCn1c(=O)c2c(ncn2C)n(C)c1=O		inactive
CC(C)c1ccccc1		inactive
CCCc1c2oc(C(=O)O)cc(=O)c2cc2c(=O)cc(C(=O)O)n(CC)c12		inactive
N#CSCC(=O)O		inactive
CC(C)CCCCCCc1ccc(OCCOCCO)cc1		inactive
CCCCCCCCCC#N		inactive
CCc1nnc(NS(=O)(=O)c2ccc(N)cc2)s1		inactive
CC(=O)O[C@H]1CC[C@@]2(C)C(=CC[C@@H]3[C@@H]2CC[C@]2(C)C(C(C)=O)=CC[C@@H]32)C1		inactive
NC(Cc1ccc(F)cc1)C(=O)O (stereo not drawn)	3.14% [at 6.97 µM] (inactive)	
COc1ccc2nc(NC(=O)Nc3ccccc3)sc2c1		inactive
CCCCC(CC)COC(=O)COc1cc(Cl)c(Cl)cc1Cl (stereo not drawn)		inactive
O=C1Nc2ccc([N+](=O)[O-])cc2C1=O		inactive
O=Cc1ccc(O)c(O)c1O		inactive
CC(C)OC(C)C		inactive
O=C(O[C@@H](C(=O)O)[C@@H](OC(=O)c1ccccc1)C(=O)O)c1ccccc1		inactive
Cc1ccc([N+](=O)[O-])c(N)c1		inactive
CCC(=O)c1ccc2c(c1)N(CCCN(C)C)c1ccccc1S2		9.52 µM (active)
OCc1c2ccccc2cc2ccccc12		inactive
CN(CCCN1c2ccccc2CCc2ccccc21)CC(=O)c1ccc(Cl)cc1		inactive
CCc1cc(Cl)c(OC)c(C(=O)NC[C@@H]2CCCN2CC)c1O		6.74 µM (active)

Target: Cytochrome P450 3A4 (Homo sapiens) (UniProt P08684)
Sequence (P08684 whole entry, looked up): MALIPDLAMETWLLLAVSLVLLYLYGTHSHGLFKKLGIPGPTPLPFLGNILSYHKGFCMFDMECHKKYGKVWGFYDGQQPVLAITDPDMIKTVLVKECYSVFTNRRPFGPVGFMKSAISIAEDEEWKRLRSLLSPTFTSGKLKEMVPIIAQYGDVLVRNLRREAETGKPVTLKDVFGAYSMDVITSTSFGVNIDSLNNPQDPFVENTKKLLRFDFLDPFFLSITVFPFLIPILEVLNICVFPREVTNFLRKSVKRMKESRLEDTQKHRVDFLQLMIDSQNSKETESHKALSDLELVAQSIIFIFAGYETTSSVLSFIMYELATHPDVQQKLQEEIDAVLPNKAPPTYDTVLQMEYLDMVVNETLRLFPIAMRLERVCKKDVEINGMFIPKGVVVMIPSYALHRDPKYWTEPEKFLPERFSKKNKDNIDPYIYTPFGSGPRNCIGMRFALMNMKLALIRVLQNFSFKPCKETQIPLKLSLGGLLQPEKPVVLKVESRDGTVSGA
Test: Cytochrome P450 Family 3 Subfamily A Member 4 (CYP3A4) small molecule antagonists: luciferase reporter qHTS assay (AID 1671201)
Settings: P450-Glo CYP3A4 enzyme, luciferin luminescence, 1 h; series mostly up to 115 µM
Procedure, shortened: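 Recombinant human CYP3A4 converts a proluciferin substrate to luciferin over 1 h at room temperature after NADPH regeneration solution is added (compound preincubated 10 min); detection reagent stops reaction, luminescence read 20 min later as relative units.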

SMILES	activity change, negative = inhibition	Potency
O=C(O)CN(CCN(CC(=O)O)CC(=O)O)CCN(CC(=O)O)CC(=O)O	10.1% [at 23.6 µM] (inactive)	
Nc1ccc(Oc2ccc(N)c(N)c2)cc1		3.56 µM (active)
COc1cc2c(cc1N)oc1ccccc12		7.25 µM (active)
C[C@@H](N)C(=O)O		inactive
Nc1ccc2ccccc2c1S(=O)(=O)O		57.5 µM (active)
NC(=O)NS(=O)(=O)c1ccc(Cl)cc1		inactive
CCN(CCCc1ccccc1)CCCc1ccccc1		inactive
CCCS(=O)c1ccc2nc(NC(=O)OC)[nH]c2c1 (stereo not drawn)		inactive
O=C(O)[C@@H](O)[C@H](O)[C@H](O)[C@@H](O)C(=O)O		inactive
CCOc1ccc(NS(=O)(=O)c2ccc(N)cc2)nn1		inactive
CCCCCCn1c(=O)c2c(ncn2C)n(C)c1=O		inactive
CC(C)c1ccccc1		inactive
CCCc1c2oc(C(=O)O)cc(=O)c2cc2c(=O)cc(C(=O)O)n(CC)c12		inactive
N#CSCC(=O)O		inactive
CC(C)CCCCCCc1ccc(OCCOCCO)cc1		inactive
CCCCCCCCCC#N		inactive
C=CCc1cc(OC)c(O)c(C(=O)NCCO)c1		inactive
CC(=O)O[C@H]1CC[C@@]2(C)C(=CC[C@@H]3[C@@H]2CC[C@]2(C)C(C(C)=O)=CC[C@@H]32)C1		inactive
COc1ccc2nc(NC(=O)Nc3ccccc3)sc2c1		inactive
CCCCC(CC)COC(=O)COc1cc(Cl)c(Cl)cc1Cl (stereo not drawn)		6.33 µM (active)
Cc1nc(N)nc(N)c1-c1ccc(Cl)c(Cl)c1		inactive
O=Cc1ccc(O)c(O)c1O		inactive
CC(C)OC(C)C		inactive
O=C(O[C@@H](C(=O)O)[C@@H](OC(=O)c1ccccc1)C(=O)O)c1ccccc1		inactive
Cc1ccc([N+](=O)[O-])c(N)c1		inactive
CCC(=O)c1ccc2c(c1)N(CCCN(C)C)c1ccccc1S2		inactive
CCCCCCCOC(=O)CCC		inactive
OCc1c2ccccc2cc2ccccc12		25.3 µM (active)
CCc1cc(Cl)c(OC)c(C(=O)NC[C@@H]2CCCN2CC)c1O		inactive
CCCCNC(=S)NCCCC		31.7 µM (active)
